Experimental findings from paper PMC4336329 (PLoS ONE, 2015) are described below.

The campaign covered roughly 310,000 compounds. About 14,000 (4.5%) showed an effect of 50% or more. The effect is printed as a negative number. This excerpt belongs to a sample that is enriched for strong results.
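Also: peak tail current of the secondary pulse compared with the same well before compound.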

The target in the test is human ether-à-go-go-related gene (hERG) potassium channel (human, UniProt Q12809). The test is described as follows: primary screen, population patch clamp on CHO cells stably expressing hERG; higher = less effect of the substance.
Chain of human ether-à-go-go-related gene (hERG) potassium channel (Q12809 whole entry, looked up): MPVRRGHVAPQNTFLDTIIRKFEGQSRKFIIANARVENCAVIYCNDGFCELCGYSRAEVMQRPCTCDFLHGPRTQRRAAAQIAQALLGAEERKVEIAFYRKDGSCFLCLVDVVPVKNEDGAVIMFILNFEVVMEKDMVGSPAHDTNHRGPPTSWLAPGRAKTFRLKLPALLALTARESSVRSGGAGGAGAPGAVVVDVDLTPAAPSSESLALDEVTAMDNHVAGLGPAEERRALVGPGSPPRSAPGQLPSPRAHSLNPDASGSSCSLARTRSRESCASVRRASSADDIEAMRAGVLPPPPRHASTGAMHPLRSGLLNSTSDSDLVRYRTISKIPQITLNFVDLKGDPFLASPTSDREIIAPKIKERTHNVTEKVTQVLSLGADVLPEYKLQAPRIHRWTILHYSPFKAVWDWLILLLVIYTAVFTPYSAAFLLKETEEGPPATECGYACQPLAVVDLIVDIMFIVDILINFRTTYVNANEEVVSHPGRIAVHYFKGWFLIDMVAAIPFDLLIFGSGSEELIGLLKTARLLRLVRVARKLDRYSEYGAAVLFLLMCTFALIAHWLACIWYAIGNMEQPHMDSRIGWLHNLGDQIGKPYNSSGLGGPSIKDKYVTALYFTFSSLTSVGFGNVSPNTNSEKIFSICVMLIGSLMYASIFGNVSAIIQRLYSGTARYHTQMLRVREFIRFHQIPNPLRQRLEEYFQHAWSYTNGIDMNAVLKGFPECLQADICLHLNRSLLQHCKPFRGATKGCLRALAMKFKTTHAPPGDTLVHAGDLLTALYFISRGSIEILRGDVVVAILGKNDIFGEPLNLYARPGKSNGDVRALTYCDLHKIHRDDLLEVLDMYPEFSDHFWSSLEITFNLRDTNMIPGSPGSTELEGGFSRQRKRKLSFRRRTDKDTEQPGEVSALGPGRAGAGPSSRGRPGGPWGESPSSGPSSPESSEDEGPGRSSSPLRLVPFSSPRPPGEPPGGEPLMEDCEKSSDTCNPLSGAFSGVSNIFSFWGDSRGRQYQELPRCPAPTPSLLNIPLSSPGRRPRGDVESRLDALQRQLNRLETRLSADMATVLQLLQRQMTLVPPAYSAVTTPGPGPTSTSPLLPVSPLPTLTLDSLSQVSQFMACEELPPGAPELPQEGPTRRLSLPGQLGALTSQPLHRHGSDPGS
On to `COc1ccc(C)cc1NC(=O)C(c1ccccc1)N1CCNC(=O)C1` (centres unmarked), for which the “hERG current change (%, negative = inhibition) at 10uM” value is on record as -5.31%.

`CCOc1ccc(NC2=NCC(=O)N2Cc2cccs2)cc1.Cl`: the “hERG current change (%, negative = inhibition) at 10uM” value is -1.9%.

For `O=C(O)c1c2c(nc3ccc(S(=O)(=O)N4CCC(C(=O)NC5CCCC5)CC4)cc13)CCCCC2`, the “hERG current change (%, negative = inhibition) at 10uM” value turned out to be 9.65%.

For `O=c1c(-c2nnc(SCc3ccc(Cl)cc3Cl)o2)cccn1Cc1ccccc1`, the “hERG current change (%, negative = inhibition) at 10uM” value is listed as -62.5%.

Consider `O=C(Nc1ccc(F)cc1F)NC1CCN(S(=O)(=O)c2ccc(F)cc2)CC1`, for which the “hERG current change (%, negative = inhibition) at 10uM” value was 9.78%.

Take `Brc1ccc(-c2nnc3n2-c2ccccc2CC3)cc1`: the “hERG current change (%, negative = inhibition) at 10uM” value is on record as -41.3%.

On to `Cc1ccc(C)c(Nc2cc(C)nc3ccccc23)c1`, for which the “hERG current change (%, negative = inhibition) at 10uM” value is on record as -49.5%.

Regarding `COCCNC(=O)c1c(N)n(Cc2ccco2)c2nc3ccccc3nc12`, the “hERG current change (%, negative = inhibition) at 10uM” value was determined as -6.12%.

As for `N#CCCn1ncn(-c2ccccc2)c1=S`, the “hERG current change (%, negative = inhibition) at 10uM” value was 1.22%.

Consider `COCCn1c(SCC(=O)Nc2cc(C)nn2-c2ccccc2)nnc1-c1ccncc1`, for which the “hERG current change (%, negative = inhibition) at 10uM” value is -37.7%.

With `Nc1nc2ccccc2n1CCN1CCCC1`, the “hERG current change (%, negative = inhibition) at 10uM” value is 6.04%.

Regarding `COc1ccc(/C=N/NC(=O)c2ccc(N(C)S(=O)(=O)c3ccccc3)cc2)c(OC)c1`, the “hERG current change (%, negative = inhibition) at 10uM” value is given as 6.66%.

As for `CC1(C)CC(=O)C(C=NCC2CCN(C(=S)Nc3ccccc3)CC2)=C(O)C1`, the “hERG current change (%, negative = inhibition) at 10uM” value was -3.98%.

Regarding `Cc1cc(-c2nnc(CCC(=O)NCc3ccc(OC(F)(F)F)cc3)o2)no1`, the “hERG current change (%, negative = inhibition) at 10uM” value is given as 3.05%.

Turning to `CCOC(=O)CNc1c(-c2ccccc2)nc2ccc(Cl)cn12`, the “hERG current change (%, negative = inhibition) at 10uM” value was -64.4%.

With `CCOC(=O)N1CCN(C(=O)/C(=C/c2ccc(N(C)C)cc2)NC(=O)c2ccccc2)CC1`, the “hERG current change (%, negative = inhibition) at 10uM” value is given as -45.6%.

With `NC(=O)c1ccc(Oc2ccc(C(N)=O)cc2)cc1`, the “hERG current change (%, negative = inhibition) at 10uM” value is 17.5%.

Take `N#Cc1cccc(C(=O)Nc2cccc(S(=O)(=O)N3CCCC3)c2)c1`: the “hERG current change (%, negative = inhibition) at 10uM” value is recorded as 2.83%.

With `CC(C)CNC(=O)c1cccc(NC(=O)COc2ccc([N+](=O)[O-])cc2)c1`, the “hERG current change (%, negative = inhibition) at 10uM” value is reported as -57.4%.

For the molecule `COC(=O)C1=C(c2cccc(C#N)c2)C[C@@H]2CC[C@H]1N2C(=O)N1CCC(C)CC1`, the “hERG current change (%, negative = inhibition) at 10uM” value is listed as -17.1%.

In the case of `COc1cccc(C=Nc2ccc(N3CCOCC3)cc2)c1O`, the “hERG current change (%, negative = inhibition) at 10uM” value is listed as 17.9%.

With `COc1cccc(NC(=O)CCC(=O)Nc2cccc(OC)c2)c1`, the “hERG current change (%, negative = inhibition) at 10uM” value is on record as 10.5%.

As for `CC1CCN(S(=O)(=O)c2cccc(C(=O)N3CCN(c4ccc(F)cc4)CC3)c2)CC1`, the “hERG current change (%, negative = inhibition) at 10uM” value is on record as -65.4%.

Consider `Cc1ccc(S(=O)(=O)Nc2cc(C(=O)N3CCC4(CC3)OCCO4)ccc2N2CCCCC2)cc1`, for which the “hERG current change (%, negative = inhibition) at 10uM” value was -51.3%.

As to `CCOc1ccc(OCC(=O)N2CCC3(CC2)CC(=O)c2ccccc2O3)cc1`, the “hERG current change (%, negative = inhibition) at 10uM” value was -94.6%.

Take `CCn1ccnc1[C@@H]1C[C@H]2CN(c3ccccc3OC)C(=O)[C@]23CCCN13`: the “hERG current change (%, negative = inhibition) at 10uM” value is listed as 19.8%.

On to `COc1cc(C(=O)Nc2ccc3c(c2)OCCO3)ccc1OC(F)F`, for which the “hERG current change (%, negative = inhibition) at 10uM” value is given as -5.02%.

Take `Cc1ccc(C2N(c3ccccc3)C(=S)N3CCCN23)cc1` (centres unmarked): the “hERG current change (%, negative = inhibition) at 10uM” value is 7%.

Consider `O=C(CN1CCN(C(=O)C2COc3ccccc3O2)CC1)Nc1ccc(F)cc1` (centres unmarked), for which the “hERG current change (%, negative = inhibition) at 10uM” value was -75.7%.

With `O=[N+]([O-])/C(C(Cl)=C(Cl)Cl)=C(/Sc1ccccc1)N1CCCCC1`, the “hERG current change (%, negative = inhibition) at 10uM” value is 4.71%.

Regarding `O=C(NNC(=O)c1cc(-c2ccc(Cl)cc2Cl)nc2ccccc12)Nc1ccccc1`, the “hERG current change (%, negative = inhibition) at 10uM” value is listed as 1.72%.

Consider `Cc1csc(SCC(=O)NCc2cccc(Cl)c2)n1`, for which the “hERG current change (%, negative = inhibition) at 10uM” value was -7.05%.

As to `N#Cc1ccc(C(=O)Nc2ccc(S(=O)(=O)NC3=NCCCCC3)cc2)cc1`, the “hERG current change (%, negative = inhibition) at 10uM” value came out at -1.54%.

Turning to `O=C(CSc1nnnn1-c1ccc(F)cc1)NCc1cccs1`, the “hERG current change (%, negative = inhibition) at 10uM” value is reported as -0.104%.

With `COc1ccc(S(=O)(=O)N/N=C/c2ccc(OCCN3CCOCC3)c(OC)c2)cc1`, the “hERG current change (%, negative = inhibition) at 10uM” value is on record as 1.42%.

Turning to `O=C(CN1CCCCC1)N/N=C/c1cccc(Cl)c1`, the “hERG current change (%, negative = inhibition) at 10uM” value is recorded as -35.6%.

On to `CC(OC(=O)CCN1C(=O)c2cccc([N+](=O)[O-])c2C1=O)C(=O)Nc1cc(Cl)cc(Cl)c1` (centres unmarked), for which the “hERG current change (%, negative = inhibition) at 10uM” value is listed as -68.6%.

`COC(=O)c1c(NC(C)=O)sc2c1CCN(Cc1ccccc1)C2.Cl`: the “hERG current change (%, negative = inhibition) at 10uM” value is reported as -9.29%.

On to `CC(C)CN(Cc1cc2ccccc2[nH]c1=O)C(=O)c1cccnc1`, for which the “hERG current change (%, negative = inhibition) at 10uM” value is -1.54%.

As for `CCOC(=O)C1=NN(C(=O)c2ccc(OC)cc2)C(O)(c2ccc(Cl)cc2)C1` (centres unmarked), the “hERG current change (%, negative = inhibition) at 10uM” value is listed as -75.5%.

Take `Cn1c(SCc2nc(-c3ccc(Cl)cc3)no2)nnc1-c1ccccc1`: the “hERG current change (%, negative = inhibition) at 10uM” value is -22.5%.

As to `O=S(=O)(c1ccc(F)cc1)N1CCC(O)(c2ccc3c(c2)OCO3)CC1`, the “hERG current change (%, negative = inhibition) at 10uM” value stood at -42%.

For `CC(C)n1c(CN2CCN(Cc3ccccc3)CC2)nc2ccccc21`, the “hERG current change (%, negative = inhibition) at 10uM” value is on record as -14.4%.

On to `Cc1ccc(S(=O)(=O)N(C)C)cc1NC(=O)CSc1ncn[nH]1`, for which the “hERG current change (%, negative = inhibition) at 10uM” value is reported as 3.1%.

For the molecule `CCn1c(=O)c2sccc2n2c(CCCC(=O)N3CCN(c4ccccn4)CC3)nnc12`, the “hERG current change (%, negative = inhibition) at 10uM” value is reported as -17.6%.

With `O=C(NCCN1CCCCC1)Nc1ccc(Br)cc1`, the “hERG current change (%, negative = inhibition) at 10uM” value is on record as -52.4%.

As to `N#C/C(=C\c1ccc(C#N)cc1)C(=O)N1CCCC1`, the “hERG current change (%, negative = inhibition) at 10uM” value was 7.75%.

As for `CSc1ccc(/C=C(\NC(=O)c2ccccc2)C(=O)NCCN2CCOCC2)cc1`, the “hERG current change (%, negative = inhibition) at 10uM” value is on record as -63.7%.

As for `Cn1cc(CN2CCN(Cc3ccccc3)CC2)c(-c2cccc(Cl)c2)n1`, the “hERG current change (%, negative = inhibition) at 10uM” value is -53%.

On to `CCCCCCCCCC[N+](C)(C)CC/C=C1/c2ccccc2Sc2ccc(Cl)cc21.[Br-]`, for which the “hERG current change (%, negative = inhibition) at 10uM” value is recorded as -76.6%.

Regarding `CSc1nc2sc3c(c2c(=O)n1C)CCCC3`, the “hERG current change (%, negative = inhibition) at 10uM” value is -13.5%.

As for `C#CCOc1ccccc1CNC1CCN(Cc2ccccc2)CC1.O=C(O)C(=O)O`, the “hERG current change (%, negative = inhibition) at 10uM” value was determined as -29.3%.

As to `COC(=O)/C(=C/c1ccc(F)cc1)NC(C)=O`, the “hERG current change (%, negative = inhibition) at 10uM” value is recorded as -0.211%.

Consider `CC(=O)NCC(=O)N1CCCC(C(=O)c2ccc(-c3ccccc3)c(F)c2)C1` (centres unmarked), for which the “hERG current change (%, negative = inhibition) at 10uM” value is -25.1%.

With `COc1ccc(O)c2c(=O)c3c(OC)cc4c(c3oc12)C1C=COC1O4` (centres unmarked), the “hERG current change (%, negative = inhibition) at 10uM” value is on record as 4.03%.

For `CCCCS(=O)CC(CS(=O)CCCC)OC(=O)c1ccc(C)cc1` (centres unmarked), the “hERG current change (%, negative = inhibition) at 10uM” value was determined as -49.2%.
